In the library only some 7.5% were active in any assay of this set; here they are far more common.
ELG1 genotox – qHTS screen for small molecules that induce genotoxicity in human embryonic kidney (HEK293T) cells expressing luciferase-tagged ELG1. hit rate 1.3% among 330,000. HEK293T ELG1-luciferase reporter, luminescence, 16 h. Potency, µM (highest dose often 46 µM), for the others: top-dose activity change, positive = activation, hits mostly activators; note: % of control where 0% means no effect; nearly all actives have a fitted effect of over 60% in size
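HEK293T cells expressing luciferase-tagged ELG1 were treated with compound or DMSO for 16 hr at 37°C. Luciferase activity was then read after 30 min with ONE-Glo at room temperature; rising signal flags genetic stress.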
Rab9 promoter act – qHTS Assay for Rab9 Promoter Activators; Huh7 Rab9 promoter-luciferase reporter, luminescence, 24 h; Potency, µM (top dose mostly 9.22 µM), for inactives: at the highest dose activation, negative = inhibition, hits mostly activators; hit rate 2.8% among 320,000; AID 485297, 2010; note: % of control where 0% means no effect; nearly all actives have a fitted effect of over 60% in size
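Luciferase signal after 10 min detection reagent at ambient indicates Rab9 promoter upregulation; stably transfected Huh7 cells were treated 24 h with compound in DMSO at 37 °C, 5% CO2.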
FLuc modulator – qHTS profiling assay for firefly luciferase inhibitor/activator using purifed enzyme and Km concentrations of substrates (counterscreen for miR-21 project) | purified FLuc, Km substrates, luminescence inhibition | Potency, µM (titrated, usually from 57.5 µM), without a hit: at the highest dose activity change, negative = inhibition, actives largely listed as inhibitors | hit rate 6.9% among 360,000 | AID 588342, 2011;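 note: plate controls were vehicle for no effect and reference inhibitor for full effect; nearly all actives have a fitted effect of over 55% in size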
Target sequence (P08659 whole entry, looked up): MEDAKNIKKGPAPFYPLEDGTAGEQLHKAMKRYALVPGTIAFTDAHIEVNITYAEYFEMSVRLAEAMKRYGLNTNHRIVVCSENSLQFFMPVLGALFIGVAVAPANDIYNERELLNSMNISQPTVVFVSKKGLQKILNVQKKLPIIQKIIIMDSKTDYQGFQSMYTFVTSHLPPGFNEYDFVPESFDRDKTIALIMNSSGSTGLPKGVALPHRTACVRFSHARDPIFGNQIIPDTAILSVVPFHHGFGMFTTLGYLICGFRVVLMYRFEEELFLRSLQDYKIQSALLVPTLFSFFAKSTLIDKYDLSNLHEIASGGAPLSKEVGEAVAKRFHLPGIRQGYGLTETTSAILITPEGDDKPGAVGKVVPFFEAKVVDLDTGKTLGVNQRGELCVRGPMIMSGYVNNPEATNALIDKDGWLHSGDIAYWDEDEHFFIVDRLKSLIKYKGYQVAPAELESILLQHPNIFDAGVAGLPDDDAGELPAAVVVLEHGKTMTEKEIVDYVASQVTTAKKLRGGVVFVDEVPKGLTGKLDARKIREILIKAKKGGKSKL
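Purified P. pyralis luciferase, 10 nM final, with Km-level 10 uM D-luciferin and 10 uM ATP in 50 mM Tris acetate pH 7.5, 10 mM Mg acetate, 0.01% Tween-20, 0.05% BSA; 6-point qHTS titration about 60 µM downward; luminescence read.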
KinaseGlo FLuc – Counterscreen for Luciferase (Kinase-Glo TM) Inhibition. Luciferin 4-monooxygenase (Photuris pensylvanica), Q27757. Kinase-Glo luciferase, ATP luminescence, 8 min. Potency, µM (doses to about 38.3 µM), inactives show top-dose activity change, negative = inhibition, actives largely listed as inhibitors. hit rate 0.28% among 200,000. AID 1379, 2008; note: % is set by controls: 0 for no effect and ±100 for the full control effect; nearly all actives have a fitted effect of over 60% in size
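Compounds were added to a substrate mix at pH 7.2 (50 mM imidazole, 10 uM ATP, within the enzyme's linear range), followed by Kinase-Glo detection reagent; luminescence was measured after 8 minutes at ambient temperature.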
SMN2 splice enh – qHTS Assay for Enhancers of SMN2 Splice Variant Expression; hit rate 2.8% among 210,000; HEK293 SMN2-luciferase splicing reporter, luminescence, 30-36 h; AID 1458, 2008; Potency, µM (highest dose often 46.1 µM), for the others: at the highest dose activity change, positive = activation, hits mostly activators; note: % of control where 0% means no effect; nearly all actives have a fitted effect of over 55% in size
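qHTS luciferase splicing reporter: luminescence rises when SMN2 exon 7 is included in transfected HEK293 cells. Compound exposure lasted 30-36 h at 37C, with 4.5 mM final sodium butyrate as control, followed by a ONE-Glo read.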
NPC1 prom act – qHTS Assay for NPC1 Promoter Activators. Huh7 NPC1 promoter luciferase reporter, 24 h. hit rate 2.4% among 320,000. Potency, µM (titrated, usually from 9.22 µM), without a hit: at the highest dose activation, hits mostly activators; note: % of control where 0% means no effect; nearly all actives have a fitted effect of over 60% in size
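Quantitative HTS used a cell-based reporter: Huh7 cells stably bearing the NPC1 promoter upstream of luciferase were treated with compounds for 24 h, and promoter activation was read as luminescence.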
* = called active by the depositor; ? = inconclusive; nt = not tested or not shown; [ ] = another dose, or the depositor's remark. Calls come from the whole dose curve; as a rule, active = well fitted curve in the direction sought with a large enough effect; inconclusive = small, poorly fitted or top-dose-only effect, or another doubt; inactive = no such curve, though single readings can be large; an effect the other way counts as inactive or inconclusive. Potency is the fitted concentration of half-maximal effect.

SMILES	ELG1 genotox	Rab9 promoter act	FLuc modulator	KinaseGlo FLuc	SMN2 splice enh	NPC1 prom act
COc1ccc(OC)c(C2CC(=O)Nc3ccc4ccccc4c32)c1 (stereo not given)	nt	nt	-13%	nt	1%	nt
CC(C)Cn1c(-c2cccs2)nc2nc3ccccc3nc21	-8%	2%	?	-3%	-1%	-1%
COC(=O)/C=C(\C)N=Nc1c(O)[nH]c2ccccc12	3%	0%	24µM*	nt	nt	2%
COc1cc2ccccc2cc1C(=O)Nc1ccc2oc(-c3cccc(C)c3)nc2c1	nt	nt	?	nt	-8%	nt
Cc1ccc2oc(=O)c3cnn(CC(=O)N4CCN(c5ccc(F)cc5)CC4)c3c2c1	nt	nt	-6%	nt	5%	nt
CCn1cnc2cc(NCc3ccncc3)ccc21	3%	-2%	-2%[2.3 µM]	5%	nt	-2%
Cc1cc2cc(NC(=O)c3ccco3)ccc2[nH]1	14%	?	15µM*	-8%	27%	?
O=C(NCC1CCCO1)c1cc(-c2ccc(F)cc2)no1 (stereo not given)	?	3.2µM*	?	nt	nt	23%
Cc1cc(NC(=O)C(C)Oc2ccccc2)no1 (stereo not given)	0%	0%	-1%	nt	nt	-4%
CCN1CCCC1CNC(=O)c1ccc2c(c1)NC(=O)/C(=C\c1ccc(C)cc1)S2 (stereo not given)	?	-2%	21µM*	nt	nt	0%
CC(C)/C=N/NC(=O)c1cccc(N2CCCC2=O)c1	7%	-5%	0%	2%	6%	-7%
CC(C)(C)c1ccc(C(=O)NC(=S)NCC2CCCO2)cc1 (stereo not given)	4%	12%	27µM*	nt	nt	7%
Cc1ccc(CNC(=O)C2(S(=O)(=O)c3ccccc3)CC=CC2)cc1	?	4µM*	15µM*	nt	nt	4µM*
O=C(N=Nc1c(O)n(Cc2ccccc2)c2ccccc12)c1ccc(O)cc1	?	?	0.95µM*	-2%	?	?
Cc1sc(NC(=S)NC(=O)C(C)(C)C)c(C(N)=O)c1C	?	?	4.8µM*	0%	?	?
CC(C)(C)C(=O)N1CCc2cc(-c3csc(N)n3)ccc21	?	0.089µM*	0.24µM*	-7%	?	0.35µM*
O=C(c1ccccc1-c1nc2ccccc2[nH]1)N1CCOCC1	0%	0%	3%[2.3 µM]	-1%	21%	1%
Cc1nc(SCC(N)=O)c([N+](=O)[O-])[nH]1	-1%	-6%	-2%	6%	13%	-2%
COc1ccccc1NS(=O)(=O)c1cccc(C(=O)NCc2ccco2)c1	0%	-3%	3%	2%	-12%	0%
COc1ccc(-c2cc(C(=O)Nc3nc4c(C)cccc4s3)c3ccccc3n2)cc1OC	-6%	5%	11µM*	-2%	-5%	7%
COc1cccc(CNc2ccc3c(c2)ncn3C(C)C)c1OC	14%	4µM*	17µM*	1%	?	4µM*
COn1c(-c2ccccc2)nc2ccc(Cl)cc21	14%	?	12µM*	-7%	28%	?
COc1ccccc1/C=C/C=N/NC(=O)c1ccccn1	-9%	1.1µM*	8.5µM*	-4%	11µM*	2µM*
CCCc1cnc(N2CCN(C(=S)NC)CC2)nc1	23µM*	4.5µM*	17µM*	nt	nt	?
COCCCn1c(=S)[nH]c2sc3c(c2c1=O)CCCS3	-7%	11%	11µM*	-6%	-28%	19%
SMILES	ELG1 genotox	Rab9 promoter act	FLuc modulator	KinaseGlo FLuc	SMN2 splice enh	NPC1 prom act
CCCCn1c(=O)[nH]c(=O)c2c(C(=O)OCC)cc(-c3ccc(OC(F)F)cc3)nc21	?	-11%	-1%	-2%	12%	2%
C=C[C@H](C)[C@](C)(O)c1ccccc1	nt	nt	nt	1%	19%	nt
CCN(CC)c1ccc(NC(=O)c2ccc3c(c2)c(C)c(C)n3C)cc1	1%	1%	9.5µM*	-4%	-28%	-4%
C=CCC(C)(O)c1ccc(OC)cc1 (stereo not given)	nt	nt	nt	-1%	-2%	nt
C/C(=N\NC(=O)c1ccc(Cl)cc1)c1ccc(N2CCOCC2)cc1	7%	1%	-4%	0%	6%	-2%
Cn1c2ccccc2c2c(C(=O)NCC3CCCO3)cn(C3CCCC3)c(=O)c21 (stereo not given)	3%	-4%	17µM*	-1%	-45%	-4%
Cc1cccc(N=C/C(C(=O)C(F)(F)F)=C(\O)c2ccco2)c1	1%	0%	10%	-6%	6%	-4%
Cc1ccc([N+](=O)[O-])cc1NC(=O)c1ccc2c(c1)OCO2	-6%	-1%	-12%	1%	-8%	0%
Cc1ccc(C(=O)N=c2sccn2C)cc1C	10%	-1%	-1%	nt	nt	-2%
COc1ccc(/C=C2\CCC(C3CCCC3)C2=O)cc1 (stereo not given)	?	3.5µM*	0.48µM*	nt	nt	4µM*
O=C(N/N=C/c1cc(Br)ccc1O)c1cccc(N2CCCC2=O)c1	?	-30%	17µM*	0%	-90%	-24%
CCCCCN(C(=O)NC(=O)Nc1nncs1)S(C)(=O)=O	-6%	-6%	-1%	-4%	7%	-1%
CCOc1ccc(C(=O)CCC(=O)NCC(=O)Nc2c(C)cccc2C)cc1	3%	0%	nt	nt	nt	0%
Cc1ccc(NC(=O)c2cc(-c3ccc4c(c3)OCO4)on2)cc1C	?	1%	0%	nt	nt	-1%
COc1cccc(/C=N/NC(=O)c2ccoc2C)c1O	21µM*	-1%	8.5µM*	nt	nt	8%
O=[N+]([O-])c1ccc(N=Nc2c(O)[nH]c3ccc(F)cc23)cc1	?	?	-23%	nt	nt	2.8µM*
Clc1ccc(COn2nnc3ccccc32)c(Cl)c1	nt	nt	3.8µM*	-1%	?	nt
C=CCNC(=O)c1sccc1Oc1ccc(F)cc1[N+](=O)[O-]	-3%	1%	-8%	-3%	-12%	-2%
Cc1ccc(OCC(=O)O/N=C(\N)c2ccccn2)cc1C	8.2µM*	?	12µM*	nt	nt	2.2µM*
CCOC(=O)N1CCN(S(=O)(=O)c2c(C)nc3scc(C)n3c2=O)CC1	1%	6%	3%	nt	nt	-2%
N#CCCn1c(=O)c(-c2ccc(F)cc2)nc2cnc(Oc3ccccc3)nc21	nt	nt	nt	0%	-12%	nt
COc1cc(/C=N/Nc2ccccc2[N+](=O)[O-])cc(OC)c1O	?	1%	?	-20%	8%	2%
